Compound in the assay: Nc1ncnc2c1ncn2[C@@H]1O[C@H](COP(=O)(O)OP(=O)(O)OP(=O)(O)O)[C@@H](O)[C@H]1O [adenosine triphosphate]
Kind of assay: NP40-soluble protein abundance relative to vehicle (solubility fold change) (ratio); higher = more soluble protein in presence of ATP. The procedure, abridged: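 Jurkat crude lysate prepared with a Dounce homogeniser was treated at eight concentrations spanning 0.1 to 10 mM, 10 min at room temperature then 3 min at 37 °C. Solubilisation with 0.8% NP40 and benzonase and ultracentrifugation preceded TMT labelling of the supernatant for LC-MS/MS. Fold change against the detergent-processed vehicle was determined per replicate from vsn-normalised intensities, across three independent experiments.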

Drawing on the supplement of paper PMC6411743, this text covers NP40-soluble protein abundance for 15 targets.

± gives the standard deviation of the averaged measurements. Of roughly 6,500 targets only a part is listed; those with the largest changes were picked by preference.

Chain of UniProt Q3MII6 (Q3MII6 whole entry): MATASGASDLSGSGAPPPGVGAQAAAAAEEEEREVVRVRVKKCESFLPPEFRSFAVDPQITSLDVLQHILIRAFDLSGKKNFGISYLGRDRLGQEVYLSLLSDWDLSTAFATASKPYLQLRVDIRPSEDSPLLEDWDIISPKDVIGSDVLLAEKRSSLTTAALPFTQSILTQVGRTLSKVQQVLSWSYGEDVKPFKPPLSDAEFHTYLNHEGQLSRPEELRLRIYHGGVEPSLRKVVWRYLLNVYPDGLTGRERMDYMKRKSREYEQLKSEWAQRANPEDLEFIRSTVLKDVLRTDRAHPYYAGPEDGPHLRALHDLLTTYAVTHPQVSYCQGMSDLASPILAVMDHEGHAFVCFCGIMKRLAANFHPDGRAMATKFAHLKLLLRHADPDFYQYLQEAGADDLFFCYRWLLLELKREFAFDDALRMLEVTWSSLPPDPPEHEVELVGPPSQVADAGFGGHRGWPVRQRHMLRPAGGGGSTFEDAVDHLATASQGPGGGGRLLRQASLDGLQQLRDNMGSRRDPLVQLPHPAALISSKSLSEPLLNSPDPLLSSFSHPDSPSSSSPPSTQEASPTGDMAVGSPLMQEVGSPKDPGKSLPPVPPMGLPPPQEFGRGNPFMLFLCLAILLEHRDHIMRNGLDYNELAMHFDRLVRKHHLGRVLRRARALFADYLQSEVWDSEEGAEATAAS
Chain of UniProt Q14289 (Q14289 whole entry, looked up, one chain of several): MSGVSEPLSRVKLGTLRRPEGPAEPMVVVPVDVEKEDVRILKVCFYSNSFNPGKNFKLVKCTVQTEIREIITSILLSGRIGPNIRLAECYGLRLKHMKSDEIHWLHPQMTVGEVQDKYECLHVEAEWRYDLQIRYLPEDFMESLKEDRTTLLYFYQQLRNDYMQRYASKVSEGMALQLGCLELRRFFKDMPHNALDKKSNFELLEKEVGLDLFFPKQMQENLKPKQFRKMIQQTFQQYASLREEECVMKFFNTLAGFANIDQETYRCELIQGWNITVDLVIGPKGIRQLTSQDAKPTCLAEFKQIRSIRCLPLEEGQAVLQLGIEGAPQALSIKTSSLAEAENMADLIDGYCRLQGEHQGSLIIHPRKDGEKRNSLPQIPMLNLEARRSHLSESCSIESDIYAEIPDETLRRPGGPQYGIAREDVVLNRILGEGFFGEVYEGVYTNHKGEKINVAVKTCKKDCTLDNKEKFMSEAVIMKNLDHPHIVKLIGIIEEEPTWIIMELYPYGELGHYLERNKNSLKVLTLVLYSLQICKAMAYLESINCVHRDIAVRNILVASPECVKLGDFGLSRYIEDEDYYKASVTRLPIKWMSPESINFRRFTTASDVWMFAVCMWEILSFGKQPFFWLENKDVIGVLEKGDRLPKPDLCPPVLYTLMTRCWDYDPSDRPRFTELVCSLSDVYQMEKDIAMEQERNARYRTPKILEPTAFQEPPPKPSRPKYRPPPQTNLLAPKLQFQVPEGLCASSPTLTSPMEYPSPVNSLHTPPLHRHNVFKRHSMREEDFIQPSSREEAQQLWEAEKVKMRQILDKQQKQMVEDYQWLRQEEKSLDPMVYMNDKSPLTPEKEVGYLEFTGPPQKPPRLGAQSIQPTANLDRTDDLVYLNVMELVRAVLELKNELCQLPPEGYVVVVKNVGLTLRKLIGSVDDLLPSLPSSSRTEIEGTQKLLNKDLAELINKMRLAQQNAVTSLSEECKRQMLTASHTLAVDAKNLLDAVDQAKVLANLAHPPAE
Chain of UniProt Q8WUY8 (Q8WUY8 whole entry, one chain of several): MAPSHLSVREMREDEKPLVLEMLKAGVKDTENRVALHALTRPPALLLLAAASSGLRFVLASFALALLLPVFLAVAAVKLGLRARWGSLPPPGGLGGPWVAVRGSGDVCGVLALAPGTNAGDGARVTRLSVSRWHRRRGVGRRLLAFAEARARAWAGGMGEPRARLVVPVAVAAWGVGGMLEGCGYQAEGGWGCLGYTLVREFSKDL
Chain of UniProt Q86W42 (Q86W42 whole entry): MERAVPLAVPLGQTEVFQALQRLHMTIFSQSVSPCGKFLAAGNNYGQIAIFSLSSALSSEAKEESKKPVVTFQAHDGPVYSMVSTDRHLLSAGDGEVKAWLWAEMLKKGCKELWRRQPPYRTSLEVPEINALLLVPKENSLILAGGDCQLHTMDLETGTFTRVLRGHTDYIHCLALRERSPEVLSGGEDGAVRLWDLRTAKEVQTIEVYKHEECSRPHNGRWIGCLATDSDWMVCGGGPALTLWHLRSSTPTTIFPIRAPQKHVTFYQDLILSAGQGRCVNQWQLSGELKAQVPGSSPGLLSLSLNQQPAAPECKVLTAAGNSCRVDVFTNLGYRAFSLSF
Chain of UniProt Q14643 (Q14643 whole entry): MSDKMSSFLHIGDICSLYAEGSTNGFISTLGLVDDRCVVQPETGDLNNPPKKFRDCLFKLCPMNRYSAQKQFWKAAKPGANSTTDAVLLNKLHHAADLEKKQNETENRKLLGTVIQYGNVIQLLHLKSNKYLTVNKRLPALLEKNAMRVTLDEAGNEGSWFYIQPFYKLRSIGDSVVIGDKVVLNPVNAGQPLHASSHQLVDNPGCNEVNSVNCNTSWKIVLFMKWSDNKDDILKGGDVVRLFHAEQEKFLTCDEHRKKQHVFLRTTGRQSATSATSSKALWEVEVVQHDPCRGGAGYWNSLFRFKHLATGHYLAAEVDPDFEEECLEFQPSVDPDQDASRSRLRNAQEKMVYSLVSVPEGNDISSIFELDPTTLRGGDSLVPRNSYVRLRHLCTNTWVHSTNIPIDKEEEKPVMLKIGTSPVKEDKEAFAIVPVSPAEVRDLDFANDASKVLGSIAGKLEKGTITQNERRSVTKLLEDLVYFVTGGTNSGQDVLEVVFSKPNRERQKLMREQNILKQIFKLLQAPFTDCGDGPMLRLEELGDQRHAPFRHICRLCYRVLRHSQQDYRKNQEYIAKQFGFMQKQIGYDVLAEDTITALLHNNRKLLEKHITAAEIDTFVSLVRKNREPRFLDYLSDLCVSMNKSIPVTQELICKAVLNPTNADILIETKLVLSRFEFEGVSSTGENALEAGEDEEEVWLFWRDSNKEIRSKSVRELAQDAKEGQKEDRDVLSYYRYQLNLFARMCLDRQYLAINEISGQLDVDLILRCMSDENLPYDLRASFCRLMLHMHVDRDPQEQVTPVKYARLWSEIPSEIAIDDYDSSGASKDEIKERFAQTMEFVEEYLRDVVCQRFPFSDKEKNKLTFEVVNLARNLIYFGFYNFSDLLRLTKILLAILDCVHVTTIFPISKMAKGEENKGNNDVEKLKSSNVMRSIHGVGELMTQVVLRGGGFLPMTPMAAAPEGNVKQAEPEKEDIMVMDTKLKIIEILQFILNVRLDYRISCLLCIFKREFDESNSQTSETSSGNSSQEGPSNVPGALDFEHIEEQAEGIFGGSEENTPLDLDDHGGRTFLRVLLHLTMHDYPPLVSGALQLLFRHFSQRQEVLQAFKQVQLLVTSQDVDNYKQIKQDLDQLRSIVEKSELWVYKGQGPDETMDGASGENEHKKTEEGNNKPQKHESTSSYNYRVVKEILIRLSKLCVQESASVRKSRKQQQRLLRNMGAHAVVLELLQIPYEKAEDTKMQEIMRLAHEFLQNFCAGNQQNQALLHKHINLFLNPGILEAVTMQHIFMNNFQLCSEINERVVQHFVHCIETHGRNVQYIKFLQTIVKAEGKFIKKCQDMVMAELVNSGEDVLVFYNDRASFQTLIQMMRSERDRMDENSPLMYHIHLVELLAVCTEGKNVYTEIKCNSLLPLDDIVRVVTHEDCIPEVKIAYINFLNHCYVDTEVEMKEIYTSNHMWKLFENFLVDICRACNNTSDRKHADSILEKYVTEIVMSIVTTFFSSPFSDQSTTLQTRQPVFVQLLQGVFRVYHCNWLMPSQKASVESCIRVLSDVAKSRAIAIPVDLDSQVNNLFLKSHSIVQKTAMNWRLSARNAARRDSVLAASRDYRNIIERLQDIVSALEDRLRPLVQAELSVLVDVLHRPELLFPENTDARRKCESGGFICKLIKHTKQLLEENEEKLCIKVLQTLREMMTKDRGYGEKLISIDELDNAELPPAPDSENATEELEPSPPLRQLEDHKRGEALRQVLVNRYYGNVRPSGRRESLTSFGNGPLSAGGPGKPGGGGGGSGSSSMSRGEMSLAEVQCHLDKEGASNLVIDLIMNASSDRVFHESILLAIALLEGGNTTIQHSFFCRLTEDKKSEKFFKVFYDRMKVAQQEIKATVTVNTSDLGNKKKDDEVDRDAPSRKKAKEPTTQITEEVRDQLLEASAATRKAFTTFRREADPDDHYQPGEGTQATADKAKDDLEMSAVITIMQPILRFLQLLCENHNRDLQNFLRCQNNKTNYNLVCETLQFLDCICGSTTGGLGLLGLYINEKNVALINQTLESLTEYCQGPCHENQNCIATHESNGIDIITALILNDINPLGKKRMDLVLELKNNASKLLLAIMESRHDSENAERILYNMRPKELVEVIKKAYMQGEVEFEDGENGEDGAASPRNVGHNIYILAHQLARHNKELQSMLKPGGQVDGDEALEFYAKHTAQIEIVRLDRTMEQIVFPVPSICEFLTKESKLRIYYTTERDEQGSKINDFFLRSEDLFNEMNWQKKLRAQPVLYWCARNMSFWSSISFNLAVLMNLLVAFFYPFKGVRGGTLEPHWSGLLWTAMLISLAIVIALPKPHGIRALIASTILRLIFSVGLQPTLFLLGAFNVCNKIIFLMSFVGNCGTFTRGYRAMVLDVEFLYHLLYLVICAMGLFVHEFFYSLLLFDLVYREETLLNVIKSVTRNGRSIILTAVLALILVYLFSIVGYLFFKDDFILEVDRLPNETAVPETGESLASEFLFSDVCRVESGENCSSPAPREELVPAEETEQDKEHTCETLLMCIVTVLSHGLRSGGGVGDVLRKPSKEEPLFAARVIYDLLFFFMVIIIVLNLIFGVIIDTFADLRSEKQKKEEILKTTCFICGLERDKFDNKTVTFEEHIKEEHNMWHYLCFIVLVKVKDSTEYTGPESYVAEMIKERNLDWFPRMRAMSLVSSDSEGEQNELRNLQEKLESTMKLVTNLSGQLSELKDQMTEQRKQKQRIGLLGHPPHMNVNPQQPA

Take NFX1 (UniProt Q12986): the NP40-soluble protein abundance by setting is: (concentration: 1mM) 1.07 ± 0.08; (concentration: 2mM) 1.21 ± 0.042; (concentration: 4mM) 1.34 ± 0.041; (concentration: 6mM) 1.46 ± 0.046; (concentration: 8mM) 1.62 ± 0.031; (concentration: 10mM) 1.66 ± 0.11.
With UniProt Q8WUY8|M0R1E3, the NP40-soluble protein abundance runs as follows: (concentration: 1mM) 1.02 ± 0.085; (concentration: 2mM) 1.049 ± 0.0036; (concentration: 4mM) 1.13 ± 0.032; (concentration: 6mM) 0.966 ± 0.052; (concentration: 8mM) 1.03 ± 0.067; (concentration: 10mM) 1.08 ± 0.013.
On to PCGF5 (UniProt Q86SE9), for which the NP40-soluble protein abundance is, setting by setting: (concentration: 1mM) 0.922 ± 0.16; (concentration: 2mM) 1.01 ± 0.056; (concentration: 4mM) 0.981 ± 0.15; (concentration: 6mM) 0.987 ± 0.087; (concentration: 8mM) 0.954 ± 0.11; (concentration: 10mM) 1.07 ± 0.037.
Take UniProt Q86W42|Q86W42-2: the NP40-soluble protein abundance was determined as 1.59 ± 0.18 (concentration: 1mM); 1.69 ± 0.05 (concentration: 2mM); 2 ± 0.087 (concentration: 4mM); 2.16 ± 0.071 (concentration: 6mM); 2.47 ± 0.094 (concentration: 8mM); 2.55 ± 0.19 (concentration: 10mM).
On to UniProt Q13111|K7EPA1, for which the NP40-soluble protein abundance runs as follows: (concentration: 1mM) 0.987 ± 0.059; (concentration: 2mM) 0.988 ± 0.028; (concentration: 4mM) 0.97 ± 0.035; (concentration: 6mM) 1.03 ± 0.031; (concentration: 8mM) 0.977 ± 0.036; (concentration: 10mM) 1.01 ± 0.036.
Turning to “UniProt Q8N137|Q8N137-2|Q8N137-3|Q8N137-4|Q8N137-5”, the NP40-soluble protein abundance is, setting by setting: (concentration: 1mM) 0.92 ± 0.024; (concentration: 2mM) 1.032 ± 0.006; (concentration: 4mM) 1.15 ± 0.056; (concentration: 6mM) 0.983 ± 0.054; (concentration: 8mM) 0.945 ± 0.026; (concentration: 10mM) 0.947 ± 0.2.
Turning to TBC1D25 (UniProt Q3MII6), the NP40-soluble protein abundance worked out at 0.982 ± 0.059 (concentration: 1mM); 1.04 ± 0.11 (concentration: 2mM); 1.05 ± 0.16 (concentration: 4mM); 0.962 ± 0.095 (concentration: 6mM); 1.01 ± 0.14 (concentration: 8mM); 1 ± 0.15 (concentration: 10mM).
On to UniProt Q14643|Q14643-2|Q14643-5, for which the NP40-soluble protein abundance was determined as 1.05 ± 0.071 (concentration: 1mM); 0.999 ± 0.065 (concentration: 2mM); 1 ± 0.041 (concentration: 4mM); 0.961 ± 0.07 (concentration: 6mM); 1.02 ± 0.027 (concentration: 8mM); 0.995 ± 0.045 (concentration: 10mM).
As to SF3B3 (UniProt Q15393), the NP40-soluble protein abundance was found to be 1.12 ± 0.072 (concentration: 1mM); 1.11 ± 0.052 (concentration: 2mM); 1.15 ± 0.072 (concentration: 4mM); 1.1 ± 0.032 (concentration: 6mM); 1.188 ± 0.0092 (concentration: 8mM); 1.19 ± 0.037 (concentration: 10mM).
UniProt Q14289|Q14289-2|H0YB74: the NP40-soluble protein abundance was 1.03 ± 0.04 (concentration: 1mM); 1.04 ± 0.042 (concentration: 2mM); 1.02 ± 0.04 (concentration: 4mM); 0.981 ± 0.06 (concentration: 6mM); 1.01 ± 0.04 (concentration: 8mM); 1 ± 0.064 (concentration: 10mM).
Take DDX60 (UniProt Q8IY21): the NP40-soluble protein abundance by setting is: (concentration: 1mM) 1.2 ± 0.078; (concentration: 2mM) 1.27 ± 0.093; (concentration: 4mM) 1.66 ± 0.11; (concentration: 6mM) 1.73 ± 0.15; (concentration: 8mM) 1.9 ± 0.16; (concentration: 10mM) 1.95 ± 0.11.
BNIP1 (UniProt Q12981): the NP40-soluble protein abundance is, setting by setting: (concentration: 1mM) 0.986 ± 0.051; (concentration: 2mM) 0.983 ± 0.05; (concentration: 4mM) 0.98 ± 0.07; (concentration: 6mM) 1 ± 0.012; (concentration: 8mM) 0.971 ± 0.049; (concentration: 10mM) 0.932 ± 0.053.
For the target C6ORF134 (UniProt Q5SQI0), the NP40-soluble protein abundance (concentration: 1mM) was found to be 0.975 ± 0.073; the NP40-soluble protein abundance (concentration: 2mM) was determined as 0.98 ± 0.089; the NP40-soluble protein abundance (concentration: 4mM) was 0.981 ± 0.064; the NP40-soluble protein abundance (concentration: 6mM) is 0.999 ± 0.09; the NP40-soluble protein abundance (concentration: 8mM) stood at 0.983 ± 0.029; the NP40-soluble protein abundance (concentration: 10mM) was found to be 0.998 ± 0.04.
For FAM117B (UniProt Q6P1L5), the NP40-soluble protein abundance was found to be 0.945 ± 0.048 (concentration: 1mM); 0.984 ± 0.061 (concentration: 2mM); 0.97 ± 0.039 (concentration: 4mM); 0.978 ± 0.042 (concentration: 6mM); 0.952 ± 0.069 (concentration: 8mM); 0.946 ± 0.032 (concentration: 10mM).
Take “UniProt Q13409|Q13409-2|Q13409-3|Q13409-7|Q13409-5”: the NP40-soluble protein abundance reads like this: (concentration: 1mM) 0.957 ± 0.063; (concentration: 2mM) 0.957 ± 0.037; (concentration: 4mM) 0.953 ± 0.059; (concentration: 6mM) 0.994 ± 0.18; (concentration: 8mM) 0.975 ± 0.089; (concentration: 10mM) 0.973 ± 0.074.
